# A selection: hits, their analogues and other compounds. The true share with any hit is near 19%.
# MARV entry inh = qHTS for inhibitors of binding or entry into cells for Marburg Virus; Marburg virus pseudotyped entry inhibition, cell reporter; Potency, µM (titrated, usually from 37.8 µM), inactives show top-dose activity change, negative = inhibition, hits mostly inhibitors; hit rate 1.8% among 300,000; AID 540276, 2011; calls by dose curve; tested in HEK293 cells; note: potency is the fitted concentration of half-maximal effect; % is set by controls: 0 for no effect and ±100 for the full control effect
# LASV entry inh = qHTS for Inhibitors of binding or entry into cells for Lassa Virus. Lassa virus pseudotype entry inhibition, cell reporter. Potency, µM (titrated, usually from 37.9 µM), for the others: at the top dose activity change, negative = inhibition, most hits filed as inhibitors. hit rate 1.2% among 300,000; calls by dose curve; tested in HEK293 cells; note: potency is the fitted concentration of half-maximal effect; % is set by controls: 0 for no effect and ±100 for the full control effect; nearly all actives have a fitted effect of over 50% in size
# Pf growth 48h = Primary qHTS for delayed death inhibitors of the malarial parasite plastid, 48 hour incubation | AID 504832, 2011 | Potency, µM (highest dose often 28.7 µM), without a hit: top-dose activity change, negative = inhibition, actives largely listed as inhibitors | P. falciparum luciferase growth in erythrocytes, 48 h | hit rate 5.9% among 310,000; note: potency is the fitted concentration of half-maximal effect; % is set by controls: 0 for no effect and ±100 for the full control effect
#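 A one-generation exposure of luciferase-tagged malaria parasites in RPMI 1640/Albumax erythrocyte culture, 37 C and 5% CO2. Inhibition is inferred from decreased luminescence after adding detection reagent.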
# Cycloheximide cs = Cycloheximide Counterscreen for Small Molecule Inhibitors of Shiga Toxin | max response, % | hit rate 12% among 300,000 | cell reporter, cycloheximide protein synthesis inhibition counterscreen; in the data active = max response mostly above about 13%, no sharp cut-off; inactive = mostly below about 14%; note: read at 38.3 µM for the half of the compounds with a filed dose; 0% is about no effect
# Pf growth 96h = Primary qHTS for delayed death inhibitors of the malarial parasite plastid, 96 hour incubation; P. falciparum luciferase reporter growth, 96 h; Potency, µM (series often up to 28.7 µM), inactives show at the top dose activity change, negative = inhibition, most hits filed as inhibitors; hit rate 6.9% among 320,000; AID 504834, 2011; note: potency is the fitted concentration of half-maximal effect; % is set by controls: 0 for no effect and ±100 for the full control effect
#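 Infected RBCs, 2% Hct / 0.05% parasitemia final; luciferase-reporter P. falciparum; cpd 96 h, 37 C, 5% CO2; luciferase detection reagent; luminescence.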
# Shiga toxin inh = A qHTS for Small Molecule Inhibitors of Shiga Toxin | Vero cells, Shiga toxin protein synthesis inhibition reporter | inhibition, % at 38.7 µM | hit rate 9.2% among 290,000 | AID 2315, 2010; in the data active = inhibition mostly above about 28%, no sharp cut-off; inactive = mostly below about 43%; note: 0% is about no effect
# Active calls of the source: *; ? = inconclusive; . = no result shown; [ ] = dose if it differs, or a comment. Unless noted, calls come from the whole dose curve; as a rule, active = well fitted inhibition curve with a large enough effect; inconclusive = small, poorly fitted or top-dose-only effect, or another doubt; inactive = no such curve, though single readings can be large or run the other way.
SMILES,MARV entry inh,LASV entry inh,Pf growth 48h,Cycloheximide cs,Pf growth 96h,Shiga toxin inh
CC(C)c1csc(CN2CCN(Cc3ccc(F)cc3)C(CCO)C2)n1 (centres undefined),3.8%[46.1 µM],4.2%,?,0.7,10.2%,-10.2
COc1ccc(NS(=O)(=O)c2cccc(NC(=O)C34CCC(CC3)C4)c2)cc1,?,11.6µM*,-12.3%,-2.9,?,-2.1
Cc1cc(C)n(CC(=O)N2c3ccccc3Sc3ccccc32)n1,-8.8%,12.0%,?,-2.9,14.4%,-6.3
Cc1ccccc1CSc1ncc(Cl)c(C(=O)NCc2ccccc2)n1,12.2%[46.1 µM],4.1%[46.1 µM],.,.,.,.
COc1cc(NC(=O)CSc2nnnn2C2CCCC2)cc(OC)c1,0.3%[46.1 µM],-16.7%[46.1 µM],38.4%,-6.5,6.7%,-6.9
O=C(COC(=O)c1ccc(S(=O)(=O)NCc2ccco2)cc1)c1ccccc1,?,13.2%,14.1%,-1.3,3.9%,17.2
CCCNC(=O)c1onc(CSc2ccc(Cl)cc2)c1C(=O)NC(C)C,.,.,11.7µM*,.,4.65µM*,.
CCCCn1c(N)c(N(CC)C(=O)c2cccc(S(=O)(=O)N3CCCc4ccccc43)c2)c(=O)[nH]c1=O,-1.3%,6.0%,-13.0%,.,?,.
O=C(Nc1ccc(Br)cc1)c1nn(C23CC4CC(CC(C4)C2)C3)cc1Br,-16.5%,6.2%,?,3.0,0.185µM*,-8.0
CCOc1cccc(NC(=O)C2CC(=O)N(C)C(=Nc3ccccc3)S2)c1 (centres undefined),?,?,?,-5.0,3.7µM*,-13.1
O=C(CSc1nnc(-c2ccccn2)n1Cc1ccco1)Nc1ccc2c(c1)OCO2,-0.2%,1.4%,8.4%,1.2,32.2%,-27.8
COc1ccc(-c2noc(CCC(=O)O)n2)cc1,-8.3%,?,-0.2%,3.7,?,13.4
O=C(COc1ncnc2ccccc12)NCCc1ccccc1,17.3%[46.1 µM],-3.8%,40.7%,5.4,4.2%,-6.7
Cc1cccc(C)c1OCCCCCNCCO,?,-1.8%,.,-6.9,?,-12.0
CCOC(=O)c1cnc2ccc(OC)cc2c1Nc1ccc2c(c1)OCCO2,?,?,?,17.2,?,15.5
CC(C)c1cc(C(=O)Nc2cccc(Cl)c2)no1,?,?,-12.0%,30.0*,?,82.3*
CCCCC/C=C\C/C=C\C/C=C\C/C=C\CCCC(=O)Nc1ccc(O)cc1,.,.,.,-3.4,.,2.7
CC1C(=O)NN=C1C(=O)N/N=C\C(Br)=C\c1ccccc1 (centres undefined),?,-10.0%[46.1 µM],121.3%,17.5*,?,52.7*
c1ccc(C(Cc2nc(-c3ccncc3)no2)c2ccccc2)cc1,3.5%,?,7.38µM*,-2.0,-1.0%,-4.9
CCOc1cccc(-c2nc3cc(C)ccc3o2)c1,?,-0.7%,231.1%,31.2*,?,63.4
O=C(CSc1nc2nccnc2c(=O)n1CCc1c[nH]c2ccccc12)Nc1ccccc1,.,15.5%[46.1 µM],.,.,.,.
COc1ccc(Oc2c(Cl)cnn(-c3ccc(F)cc3)c2=O)cc1,?,?,-4.2%,7.1,-0.2%,-11.3
O=[N+]([O-])c1ccc(Nc2ccccc2)cc1,3.1%,-3.5%,32.0%,15.8*,?,25.8
O=[N+]([O-])c1ccc(/C=N/NS(=O)(=O)c2ccc(Cl)cc2)o1,0.8%,-6.7%,16.9%,6.1,0.3%,6.3
CCCCNC(=O)N1CCN(c2ncccn2)CC1,-4.4%,19.7%,33.1%,-0.7,4.0%,22.2
SMILES,MARV entry inh,LASV entry inh,Pf growth 48h,Cycloheximide cs,Pf growth 96h,Shiga toxin inh
COc1ccc(OC)c(Nc2nc(NCc3ccco3)c3ccccc3n2)c1,12.6µM*,-9.2%[46.1 µM],?,-2.2,43.3%,.
CCOc1ccc(N=c2scc(-c3ccc(OC)cc3)n2CCO)cc1,-14.9%,-22.8%,?,16.1*,?,53.8
OC1(c2ccc(Cl)cc2)CCN(Cc2c[nH]c3ccccc23)CC1,2.82µM*,?,.,.,.,.
COc1ccc(C(CNC(=O)c2oc3ccc(OC)cc3c2C)N2CCCC2)cc1 (centres undefined),?,?,8.28µM*,.,9.28µM*,.
CCN(C(=O)CSc1nc2ccc([N+](=O)[O-])cc2s1)C1CCS(=O)(=O)C1 (centres undefined),-7.3%,-20.3%,?,13.4*,11.7µM*,-2.9
CN1CCN(C2=C(Cl)C(=O)N(c3ccc(Cl)cc3)C2=O)CC1,10.6%,1.0%,?,9.1,.,25.2
COCCNC(=O)CC(NS(=O)(=O)c1ccc(C)cc1)c1ccco1 (centres undefined),4.2%[46.1 µM],10.3%,?,3.5,14.4%,-13.5
Cc1ccc(OCC(=O)NNC(=O)c2cccnc2)cc1,16.6%,-9.0%,-3.3%,-0.6,?,-11.5
COc1ccc(C(=O)CN2C(=O)c3ccccc3S2(=O)=O)cc1,?,?,7.38µM*,-5.5,75.6%,-21.7
Cc1ccccc1NC(=O)/C(C#N)=C/c1ccc(-c2ccc(Cl)c(C(=O)O)c2)o1,14.2%[46.1 µM],1.3%[46.1 µM],15.4%,11.8*,4.1%,15.0
Cc1c(C(=O)NCCN2C(=O)S/C(=C\c3cccnc3)C2=O)cccc1[N+](=O)[O-],.,.,5.22µM*,-1.0,?,-5.9
N#Cc1ccccc1NC(=O)c1ccc2c(c1)OCCO2,12.6%[46.1 µM],.,156.0%,31.2*,7.7%,99.0*
O=C(Cc1ccccc1)N1CCN(C(=O)c2ccco2)CC1,0.2%,1.5%,20.9%,0.1,-8.6%,-0.6

# Compound activity as filed in PubChem BioAssay.
